The text below walks through data of PubChem BioAssay (NCI).

This is part of a sample that, as a whole, favours compounds with a hit. Of some 83,000 tested, about 20% had one in any assay.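 Percent growth is the endpoint: 0 to 100 indicates growth inhibition (40 means 60% inhibition), 0 means no net growth, and negative values indicate cell death.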 Values without a mark were called inactive. Calls of active or inactive are those of the source. How the source made its calls: active means growth percent below 10; inactive means the rest.

Common to all, as to assay: NCI-60 one-dose screen, 48 h (100 = growth as untreated, 0 = no growth, -100 = all killed)
What all share (conditions): 10 µM

In assay [1] the test system is SR leukemia.
Assay [2] concerns RPMI-8226 leukemia.
Assay [3] relates to OVCAR-8 ovarian.
The test system of assay [4] is OVCAR-5 ovarian.
For assay [5], the system named is OVCAR-4 ovarian.
The test system of assay [6] is SK-OV-3 ovarian.
In assay [7] the test system is IGROV1 ovarian.
For assay [8], the system named is OVCAR-3 ovarian.
The subject of assay [9] is HS 578T breast.
The test system of assay [10] is NCI/ADR-RES ovarian.
For assay [11], the system named is T-47D breast.
For assay [12], the system named is BT-549 breast.
Assay [13] relates to MDA-MB-435 melanoma.
In assay [14] the test system is SW-620 colon.
Assay [15] deals with MCF7 breast.
Assay [16] relates to HCT-116 colon.
In assay [17] the test system is HCC-2998 colon.
For assay [18], the system named is KM12 colon.

For the molecule `COc1ccc(C2C=C(c3ccc(Cl)cc3)N=C3SC=CN32)c(Br)c1` (centres undefined), the growth in assay [1] is 59.2%; in assay [2], 52.3%; in assay [3], 67.3%; in assay [4], 98.2%; in assay [5], 80.9%; in [6], 117%. Also, the growth is 98.1% in assay [7]; 60.5% in assay [8]; 94.8% in assay [9]; 89.9% in [10]; 71.8% in assay [11]; 96.7% in assay [12]. For the same molecule, the growth in assay [13] was 69.2%; in assay [14], 91.3%; in assay [15], 75.3%; in assay [16], 54%; in assay [17] it was 86.9%; in [18], 62.3%.

As to `O=c1oc2cc(OS(=O)(=O)C3CC3)ccc2c2c1CCCCCC2`, the growth was 52.7% in [1]; 49.3% in assay [2]; 82.6% in assay [3]; 100% in [4]; 65.3% in assay [5]; 89.1% in [6]. Also, the growth in assay [7] was 103%; in assay [8] it was 68.7%; in assay [9], 106%; in assay [10] it was 68.4%; in [11], 57.6%; in assay [12], 80.1%. The growth in assay [13] was 94.8%; in assay [14] it was 96.5%; in assay [15], 81.6%; in [16] it was 82.5%; in assay [17], 90.8%; in [18], 77.8%.

For the molecule `COc1ccc(C(=O)/C=C/c2cc(-c3ccc4c(c3)OCO4)n[nH]2)cc1OC`, the growth was -5.36% (active) in [1]; 4.4% (active) in assay [2]; 47.4% in [3]; 75.9% in assay [4]; 59.9% in [5]; 93.3% in assay [6]. The growth in assay [7] is 44.1%; in assay [8], 36.6%; in [9], 79.3%; in assay [10], 57.8%; in [11] it was 43.8%; in [12], 41.4%. Also, the growth was 73.5% in assay [13]; 36.4% in [14]; 27.2% in assay [15]; 18.4% in assay [16]; 91.3% in [17]; 54.1% in assay [18].

Take `CC(=O)[C@H]1CC[C@H]2[C@@H]3CC[C@@H]4CC=C(C=O)C[C@]4(C)[C@H]3CC[C@]12C`: the growth in assay [1] was 73.5%; in assay [2], 58.1%; in assay [3], 97.8%; in [4], 96.9%; in assay [5], 99%; in assay [6], 95.8%. Besides, the growth in [7] is 89.4%; in [8], 107%; in assay [9], 106%; in assay [10], 87.5%; in [11], 85.6%; in assay [12], 85.8%. Further, the growth was 97.3% in [13]; 106% in assay [14]; 81.1% in assay [15]; 87% in [16]; 89.5% in assay [17]; 104% in assay [18].

In the case of `CNC(=S)Sc1ccc([N+](=O)[O-])cc1[N+](=O)[O-]`, the growth in assay [1] is 17.3%; in assay [2], 13.7%; in assay [3], 81.3%; in [4], 93.7%; in assay [5] it was 77.1%; in [6], 80.2%. The growth in assay [7] is 104%; in assay [8] it was 36.3%; in assay [9], 88.2%; in [10], 92.5%; in [11], 32.2%; in assay [12] it was 20.5%. The growth in [13] was 29.5%; in assay [14], 36.8%; in [15] it was 31.5%; in [16] it was 27.7%; in [17], 75.1%; in assay [18], 13.4%.

Consider `NC(=O)c1ccc(Br)o1`, for which the growth in assay [1] is 97.4%; in [2] it was 112%; in assay [3], 108%; in assay [4], 105%; in assay [5], 107%; in [6] it was 104%. Besides, the growth in assay [7] was 107%; in [8], 107%; in assay [9] it was 109%; in assay [10], 96.8%; in [11] it was 92.9%; in [12], 103%. Also, the growth in assay [13] was 112%; in assay [14], 113%; in [15], 95.5%; in assay [16], 108%; in assay [17], 91.1%; in [18], 102%.

For the molecule `N/C(=N\O)c1cn(C2OC(CO)C(O)C2O)c2ncnc(N)c12` (centres undefined), the growth is -4.39% (active) in assay [1]; -43.6% (active) in assay [2]; -14.4% (active) in assay [3]; 24.3% in assay [4]; -21.6% (active) in [5]; -30.2% (active) in assay [6]. Also, the growth in [7] is -13.7% (active); in [8] it was -18.3% (active); in assay [9], -5.15% (active); in assay [10] it was 4.77% (active); in [11], -7.04% (active); in [12], 14%. Also, the growth in [13] is -73.1% (active); in assay [14], -12.1% (active); in [15] it was -29.9% (active); in assay [16], 9.85% (active); in assay [17] it was -23.1% (active); in assay [18] it was -24.2% (active).

For `Cc1ccc2c3c(cccc13)-c1ccccc1C2=O`, the growth is 94.1% in assay [1]; 97.8% in [2]; 94.2% in assay [3]; 113% in assay [4]; 105% in [5]; 92.1% in assay [6]. The growth in assay [7] was 94%; in [8] it was 108%; in assay [9], 94%; in assay [10], 99%; in assay [11], 84.9%; in [12] it was 106%. For the same molecule, the growth in assay [13] is 98.9%; in [14] it was 93%; in assay [15], 96.6%; in assay [16] it was 86.4%; in assay [17], 89%; in assay [18], 54.4%.
